Here are results for 22 compounds from PubChem BioAssay (NCI).

Each structure is given as a SMILES string. Several values for one entry are separate records, joined by “and”; a condition that tells them apart may be missing. Equal entries are not always repeated. The panel holds about 79,000 compounds, 15% with a hit somewhere; the sample as a whole holds those more often. The source holds several records for some structures; these can differ, active in one and inactive in another. Activity calls are given as the source filed them. No stated cut-off is given here; in the data, active means growth inhibition above about 70%; inactive means the rest.

A short description of experiment [1]: NCI Yeast Anticancer Drug Screen. Data for the rad50 strain (AID 155).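 Further: 0% = growth of vehicle-only cultures of the same strain.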 The following applies: S. cerevisiae rad50 strain growth inhibition; at 50.0 µM; stronger effect = higher value. The method, boiled down:
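Compounds were tested on a yeast strain with an engineered DNA damage repair alteration; the reported value is growth inhibition normalised to vehicle treatment.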

The nature of experiment [2]: NCI Yeast Anticancer Drug Screen. Data for the mec2-1 strain (AID 157). The following applies: S. cerevisiae mec2-1 strain, at 50.0 µM, stronger effect = higher value. Put shortly:
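Strain: mec2-1 (DNA repair/cell cycle alteration). Compound exposure, then growth measured; inhibition expressed relative to vehicle.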

The nature of experiment [3]: NCI Yeast Anticancer Drug Screen. Data for the sgs1 mgt1 strain (AID 161).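 Further: 0% = growth of cultures given vehicle only.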 The following applies: S. cerevisiae sgs1 mgt1 strain, at 50.0 µM, stronger effect = higher value. The method, boiled down:
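Read-out: growth inhibition vs vehicle controls. Cells: mutant yeast strain deficient in DNA damage repair.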

Experiment [4] is described as follows: NCI Yeast Anticancer Drug Screen. Data for the cln2 rad14 strain (AID 165).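 Further: 0% = growth equal to vehicle treated cultures.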 The following applies: S. cerevisiae cln2 rad14 strain, at 50.0 µM, stronger effect = higher value. Put shortly:
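Compounds are applied to the cln2 rad14 yeast strain, and growth is then compared with that of vehicle-treated cultures to give inhibition.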

A short description of experiment [5]: NCI Yeast Anticancer Drug Screen. Data for the bub3 strain (AID 167). The following applies: S. cerevisiae bub3 mutant strain, at 50.0 µM, stronger effect = higher value. Put shortly:
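Growth of a checkpoint-deficient yeast mutant is measured after compound exposure. Values represent inhibition relative to vehicle.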

Experiment [6] can be described thus: NCI Yeast Anticancer Drug Screen. Data for the mlh1 rad18 strain (AID 175). The following applies: S. cerevisiae mlh1 rad18 strain growth inhibition; at 50.0 µM; stronger effect = higher value. The method, boiled down: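 Read-out is yeast growth inhibition, calculated against vehicle-only controls. The compound was applied to a strain engineered with DNA damage repair alterations.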

On to `NC(Cn1ccc(=O)c(O)c1)C(=O)O` (configuration not stated), for which the growth inhibition in experiment [1] was 9.8% (inactive) and -0.85% (inactive); in experiment [2], 18.6% (inactive) and 5.7% (inactive); in experiment [3] it was 7.35% (inactive) and 21.9% (inactive); in experiment [4], 13.2% (inactive) and 6.8% (inactive); in experiment [5], 10.7% (inactive) and 11.4% (inactive); in experiment [6], -90.2% (inactive) and 4.3% (inactive).

Regarding `COC(=O)C1(C)CCCC2(C)c3cc(OC)ccc3C=CC12` (configuration not stated), the growth inhibition in experiment [1] was 14.5% (inactive) and 6.75% (inactive); in experiment [2], -1.8% (inactive) and 8.1% (inactive); in experiment [3], -0.6% (inactive) and 2.55% (inactive); in experiment [4], -0.6% (inactive) and 4.75% (inactive); in experiment [5] it was 2.5% (inactive) and 21.5% (inactive); in experiment [6] it was 4.45% (inactive) and 1.2% (inactive).

Take `O=S(=O)(O)NC1CCCCC1`: the growth inhibition in experiment [1] was 29.4% (inactive) and 4.8% (inactive); in experiment [2], 16.2% (inactive) and -1.15% (inactive); in experiment [3], -7.7% (inactive) and -4.9% (inactive); in experiment [4], -50.7% (inactive) and -6.3% (inactive); in experiment [5], 11.4% (inactive) and 10.1% (inactive); in experiment [6] it was 11.8% (inactive) and -9.45% (inactive).

In the case of `O=C(O)c1cc([N+](=O)[O-])ccc1Nc1ccccc1`, the growth inhibition in experiment [1] is 10.8% (inactive) and -9.95% (inactive); in experiment [2], 0.2% (inactive) and -12.4% (inactive); in experiment [3] it was -7.05% (inactive) and -3.35% (inactive); in experiment [4], 31.6% (inactive) and -28.6% (inactive); in experiment [5], 18.6% (inactive) and -3.55% (inactive); in experiment [6], 18.1% (inactive) and -6.2% (inactive).

Regarding `CC(C)C(=O)/C=C/c1ccccc1`, the growth inhibition in experiment [1] is 11.1% (inactive) and 21.2% (inactive); in experiment [2], -2.4% (inactive) and -2.75% (inactive); in experiment [3], 10% (inactive) and -5.25% (inactive); in experiment [4], 18.2% (inactive) and -12.6% (inactive); in experiment [5] it was 7.7% (inactive) and -3.95% (inactive); in experiment [6] it was 17.8% (inactive) and 8% (inactive).

On to `C1=C(c2cccc3ccccc23)CCCC1`, for which the growth inhibition is -2.85% (inactive) and 18.2% (inactive) in experiment [1]; 7.45% (inactive) and -4.1% (inactive) in experiment [2]; -12.4% (inactive) and -5.1% (inactive) in experiment [3]; -0.1% (inactive) and 8.1% (inactive) in experiment [4]; 2.65% (inactive) and 11.7% (inactive) in experiment [5]; 6.9% (inactive) and -9.2% (inactive) in experiment [6].

In the case of `O=c1[nH]c(F)nc2c1ncn2C1OC(CO)C(O)C1O` (configuration not stated), the growth inhibition in experiment [1] was -9.5% (inactive) and -20.3% (inactive); in experiment [2], -5% (inactive) and -12.8% (inactive); in experiment [3] it was -5.7% (inactive) and -20.9% (inactive); in experiment [4], -16.4% (inactive) and 8.4% (inactive); in experiment [5] it was 8.75% (inactive) and -10.6% (inactive); in experiment [6] it was -21.2% (inactive) and 6% (inactive).

Regarding `CC(O)(c1cccc(Cl)c1)C(c1ccccc1)c1ccccn1` (configuration not stated), the growth inhibition is 82.6% (active) and 97.7% (active) in experiment [1]; 79.2% (active) and 97.9% (active) in experiment [2]; 95% (active) and 97.8% (active) in experiment [3]; 19.8% (inactive) and 92.2% (active) in experiment [4]; 46.8% (inactive) and 97.4% (active) in experiment [5]; 79.7% (active) and 97% (active) in experiment [6].

On to `CC(=O)O[C@@H]1C[C@H](C)CC[C@H]1C(C)C`, for which the growth inhibition in experiment [1] was 5.85% (inactive) and 0.6% (inactive); in experiment [2], -9.8% (inactive) and -2.35% (inactive); in experiment [3], -3.05% (inactive) and -3.7% (inactive); in experiment [4] it was 5.8% (inactive) and 23% (inactive); in experiment [5] it was 4.5% (inactive) and -1.45% (inactive); in experiment [6], -3.4% (inactive) and -0.8% (inactive).

With `O=C(NC(Cc1ccccc1)C(=O)O)OCc1ccccc1` (configuration not stated), the growth inhibition in experiment [1] is 4.2% (inactive) and 0.2% (inactive); in experiment [2], 23.9% (inactive) and 6.9% (inactive); in experiment [3], 12.1% (inactive) and 1% (inactive); in experiment [4], -9.35% (inactive) and -1.55% (inactive); in experiment [5], 20.7% (inactive) and -5.15% (inactive); in experiment [6], 14.7% (inactive) and 16.9% (inactive).

On to `CC/C(=N/NC(N)=O)C1=CCCCC1`, for which the growth inhibition in experiment [1] was -5.6% (inactive) and 3.4% (inactive); in experiment [2], -3.7% (inactive) and -0.85% (inactive); in experiment [3] it was -1.5% (inactive) and -15.2% (inactive); in experiment [4], -35.5% (inactive) and -33.9% (inactive); in experiment [5], -15.2% (inactive) and -9.7% (inactive); in experiment [6] it was -0.4% (inactive) and -14.7% (inactive).

Turning to `COc1cc2c(cc1OC)CN1CCc3cc(OC)c(OC)cc3C1C2` (configuration not stated), the growth inhibition in experiment [1] is -1.3% (inactive) and 16.1% (inactive); in experiment [2], -54.6% (inactive) and 11.9% (inactive); in experiment [3] it was -28.2% (inactive) and 14.3% (inactive); in experiment [4], 0.7% (inactive) and 7.8% (inactive); in experiment [5] it was -51.4% (inactive) and 17.4% (inactive); in experiment [6] it was -38.5% (inactive) and 18.1% (inactive).

`Oc1ccccc1-c1nc2ccccc2o1`: the growth inhibition was 4.85% (inactive) and 8.3% (inactive) in experiment [1]; -10.8% (inactive) and -25.2% (inactive) in experiment [2]; -13.8% (inactive) and 7.15% (inactive) in experiment [3]; -6.75% (inactive) and 1.4% (inactive) in experiment [4]; 1.05% (inactive) and 24.3% (inactive) in experiment [5]; 3.6% (inactive) and 0.9% (inactive) in experiment [6].

As to `CC(=O)N(O)CCCCCNC(=O)CCC(=O)N(O)CCCCCNC(=O)CCC(=O)N(O)CCCCCN`, the growth inhibition in experiment [1] was 12.6% (inactive) and 8% (inactive); in experiment [2], -9.65% (inactive) and -0.45% (inactive); in experiment [3] it was 2.1% (inactive) and -5.3% (inactive); in experiment [4] it was 6.9% (inactive) and 5.75% (inactive); in experiment [5], 9.55% (inactive) and 0.5% (inactive); in experiment [6], 11.4% (inactive) and 4.05% (inactive).

For `CN(C)C`, the growth inhibition in experiment [1] was 17.1% (inactive) and 2.45% (inactive); in experiment [2] it was -30.6% (inactive) and -27.2% (inactive); in experiment [3], 10.4% (inactive) and -17.1% (inactive); in experiment [4], -3.8% (inactive) and -97.7% (inactive); in experiment [5], 9.8% (inactive) and -21.9% (inactive); in experiment [6], 7.8% (inactive) and -135% (inactive).

Turning to `OCC(O)C(O)C1OC(O)C(O)C(O)C1O` (configuration not stated), the growth inhibition in experiment [1] was 1.1% (inactive) and -15.8% (inactive); in experiment [2], 0.45% (inactive) and -15.2% (inactive); in experiment [3], 3.1% (inactive) and -4.25% (inactive); in experiment [4], -8.25% (inactive) and -17.1% (inactive); in experiment [5] it was 0.25% (inactive) and -1.65% (inactive); in experiment [6], 7.85% (inactive) and -7.65% (inactive).

Turning to `O=c1c([N+](=O)[O-])c[nH]c2cc(Cl)ccc12`, the growth inhibition is -38.3% (inactive) and 6.4% (inactive) in experiment [1]; 2.25% (inactive) and -2.2% (inactive) in experiment [2]; -19.2% (inactive) and 8.3% (inactive) in experiment [3]; 0.25% (inactive) and 35.5% (inactive) in experiment [4]; -6% (inactive) and 11.6% (inactive) in experiment [5]; -33.7% (inactive) and 15.8% (inactive) in experiment [6].

For the compound `Cc1ccc(C2SCC(=O)N2CCN2C(=O)CSC2c2ccc(C)o2)o1` (configuration not stated), the growth inhibition is 7.1% (inactive) and 5.95% (inactive) in experiment [1]; 16.1% (inactive) and 8.45% (inactive) in experiment [2]; -2.45% (inactive) and 17.6% (inactive) in experiment [3]; 3.15% (inactive) and -0.1% (inactive) in experiment [4]; -1.45% (inactive) and -3.45% (inactive) in experiment [5]; 13.2% (inactive) and -12.4% (inactive) in experiment [6].

For the compound `COC(=O)CCC1C(C)(C(C)=O)CCC2C1(C)CCC1(C)C3CC(C)(C)CCC3(C)CCC21C` (configuration not stated), the growth inhibition in experiment [1] is 1.65% (inactive) and 1.05% (inactive); in experiment [2], 1.05% (inactive) and -5.35% (inactive); in experiment [3], -11.8% (inactive) and -15.2% (inactive); in experiment [4], -7.8% (inactive) and -3.65% (inactive); in experiment [5], -3.9% (inactive) and -2.15% (inactive); in experiment [6], 13.8% (inactive) and 4.4% (inactive).

In the case of `O=C(O)CCSCc1ccccc1`, the growth inhibition in experiment [1] is -25.6% (inactive) and 8.85% (inactive); in experiment [2], 0.7% (inactive) and -6.9% (inactive); in experiment [3], -23.1% (inactive) and 1.55% (inactive); in experiment [4], -31% (inactive) and -3.5% (inactive); in experiment [5], -31.4% (inactive) and -0.2% (inactive); in experiment [6] it was -30.3% (inactive) and -16.1% (inactive).

As to `O=C(O)c1cc(N=C=S)ccc1-c1c2ccc(=O)cc-2oc2cc(O)ccc12`, the growth inhibition in experiment [1] was 6.3% (inactive) and 32.9% (inactive); in experiment [2], 3.7% (inactive) and 31.5% (inactive); in experiment [3] it was -4.85% (inactive) and 15.3% (inactive); in experiment [4] it was 6% (inactive) and 16.6% (inactive); in experiment [5] it was -9.75% (inactive) and -4.1% (inactive); in experiment [6] it was 4.95% (inactive) and 45.9% (inactive).

Turning to `CC1(C)Cc2[nH]c3ccccc3c2C(C)(C)N1`, the growth inhibition in experiment [1] was -35% (inactive) and 6.55% (inactive); in experiment [2], -16.4% (inactive) and 23.3% (inactive); in experiment [3], -6.35% (inactive) and 14.5% (inactive); in experiment [4] it was -64% (inactive) and -6.15% (inactive); in experiment [5] it was -4.5% (inactive) and 12.5% (inactive); in experiment [6] it was 3.8% (inactive) and 10.5% (inactive).
